Data taken from PubChem BioAssay (Tox21).
Inconclusive results are not listed. Activity calls are given as the source filed them. Unless noted, calls follow the shape of the full dose curve.

How the values were obtained:
[1] = qHTS assay to identify small molecule antagonists of the estrogen receptor beta (ER-beta) signaling pathway - cell viability counter screen (AID 1259382; active = well fitted curve in the direction sought with a large enough effect in the repeat runs; an effect the other way counts as inactive or inconclusive; also: series mostly up to about 92 µM; nearly all actives have a fitted effect of over 55% in size)
How it was run: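 Agonist-stimulated (1nM E2) ER-beta-UAS-bla HEK293T cells are incubated with library compounds for 16 hr at 37C. Cell viability is then assessed in the reporter-assay wells by adding CellTiter-Glo and reading luminescence after 30 min.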

[2] = target: Estrogen receptor (Homo sapiens) (UniProt P03372); assay: qHTS assay to identify small molecule agonists of the estrogen receptor alpha (ER-alpha) signaling pathway in the presence of an antagonist (AID 1259383); also: top concentration of the series differs between compounds; nearly all actives have a fitted effect of over 15% in size
Sequence of Estrogen receptor (Homo sapiens) (P03372 whole entry, looked up): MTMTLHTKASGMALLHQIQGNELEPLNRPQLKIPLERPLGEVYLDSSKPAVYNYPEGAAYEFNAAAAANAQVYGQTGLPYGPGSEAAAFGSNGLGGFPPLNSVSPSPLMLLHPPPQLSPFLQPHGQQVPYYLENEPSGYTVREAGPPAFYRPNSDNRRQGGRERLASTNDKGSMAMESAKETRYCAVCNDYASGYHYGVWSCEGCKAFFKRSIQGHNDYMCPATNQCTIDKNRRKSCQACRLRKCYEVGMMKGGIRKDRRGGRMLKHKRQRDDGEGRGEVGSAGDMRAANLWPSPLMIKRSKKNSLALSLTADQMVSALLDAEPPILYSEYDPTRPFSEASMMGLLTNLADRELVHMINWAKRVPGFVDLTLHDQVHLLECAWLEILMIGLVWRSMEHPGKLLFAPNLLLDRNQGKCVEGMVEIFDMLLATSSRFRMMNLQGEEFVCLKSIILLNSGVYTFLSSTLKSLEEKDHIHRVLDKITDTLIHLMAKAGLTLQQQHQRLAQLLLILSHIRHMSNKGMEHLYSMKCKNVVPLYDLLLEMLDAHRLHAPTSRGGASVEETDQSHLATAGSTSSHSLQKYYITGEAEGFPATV
How it was run: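 Using VM7Luc4E2 cells seeded 24hr before treatment, antagonist ICI-182,780 (10.0nM final) was added, followed by compounds at 15 concentrations. Plates incubated 22hr; ONE-Glo luminescence quantified reporter activity.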

[3] = qHTS assay to identify small molecule agonists or antagonists of the thyroid stimulating hormone receptor (TSHR) signaling pathway - wild type cell line counter screen (AID 1259384)
How it was run: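 Wild-type HEK293 cells were plated 18 h at 37 C/5% CO2, pin-dosed with compound plus Ro20-1724 medium, held 30 min at room temperature, then given cAMP-d2 and anti-cAMP-cryptate; fluorescence was read after 1 h. Fifteen concentrations, triplicate.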

[4] = target: Thyrotropin receptor (Homo sapiens) (UniProt P16473); assay: qHTS assay to identify small molecule antagonists of the thyroid stimulating hormone receptor (TSHR) signaling pathway (AID 1259385); also: nearly all actives have a fitted effect of over 20% in size
Sequence of Thyrotropin receptor (Homo sapiens) (P16473 whole entry, looked up): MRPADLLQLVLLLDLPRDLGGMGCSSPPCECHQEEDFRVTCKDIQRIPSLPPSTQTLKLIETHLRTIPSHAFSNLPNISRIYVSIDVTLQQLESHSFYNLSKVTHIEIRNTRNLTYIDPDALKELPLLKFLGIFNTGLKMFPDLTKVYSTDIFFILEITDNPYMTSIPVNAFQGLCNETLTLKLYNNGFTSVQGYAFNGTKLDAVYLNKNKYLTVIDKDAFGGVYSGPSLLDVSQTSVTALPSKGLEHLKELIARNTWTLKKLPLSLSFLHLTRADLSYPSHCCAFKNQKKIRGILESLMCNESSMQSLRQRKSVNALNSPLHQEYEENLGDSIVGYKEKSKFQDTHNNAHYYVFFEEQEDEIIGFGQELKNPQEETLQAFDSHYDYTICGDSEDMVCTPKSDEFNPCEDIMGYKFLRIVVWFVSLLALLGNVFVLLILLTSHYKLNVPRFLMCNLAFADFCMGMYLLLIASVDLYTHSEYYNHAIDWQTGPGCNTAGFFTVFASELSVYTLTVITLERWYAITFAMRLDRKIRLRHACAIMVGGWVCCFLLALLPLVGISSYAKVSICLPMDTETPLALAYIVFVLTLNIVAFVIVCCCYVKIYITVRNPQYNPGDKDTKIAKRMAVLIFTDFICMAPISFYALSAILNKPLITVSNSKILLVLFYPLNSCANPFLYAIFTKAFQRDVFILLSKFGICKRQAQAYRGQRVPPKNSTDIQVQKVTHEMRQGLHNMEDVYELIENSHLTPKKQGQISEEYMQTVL
How it was run: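 TSHR-HEK293 cells were plated and held 18 h at 37C/5% CO2, then given compound plus Ro20-1724 and stimulated with TSH at 1.5 ng/mL final. After 30 min at room temperature, cAMP was detected with cAMP-d2/anti-cAMP-cryptate (1 h) by fluorescence.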

[5] = target: Progesterone receptor (Homo sapiens) (UniProt P06401); assay: qHTS assay to identify small molecule agonists of the progesterone receptor (PR) signaling pathway (AID 1346784); also: nearly all actives have a fitted effect of over 30% in size
Sequence of Progesterone receptor (Homo sapiens) (P06401 whole entry, looked up): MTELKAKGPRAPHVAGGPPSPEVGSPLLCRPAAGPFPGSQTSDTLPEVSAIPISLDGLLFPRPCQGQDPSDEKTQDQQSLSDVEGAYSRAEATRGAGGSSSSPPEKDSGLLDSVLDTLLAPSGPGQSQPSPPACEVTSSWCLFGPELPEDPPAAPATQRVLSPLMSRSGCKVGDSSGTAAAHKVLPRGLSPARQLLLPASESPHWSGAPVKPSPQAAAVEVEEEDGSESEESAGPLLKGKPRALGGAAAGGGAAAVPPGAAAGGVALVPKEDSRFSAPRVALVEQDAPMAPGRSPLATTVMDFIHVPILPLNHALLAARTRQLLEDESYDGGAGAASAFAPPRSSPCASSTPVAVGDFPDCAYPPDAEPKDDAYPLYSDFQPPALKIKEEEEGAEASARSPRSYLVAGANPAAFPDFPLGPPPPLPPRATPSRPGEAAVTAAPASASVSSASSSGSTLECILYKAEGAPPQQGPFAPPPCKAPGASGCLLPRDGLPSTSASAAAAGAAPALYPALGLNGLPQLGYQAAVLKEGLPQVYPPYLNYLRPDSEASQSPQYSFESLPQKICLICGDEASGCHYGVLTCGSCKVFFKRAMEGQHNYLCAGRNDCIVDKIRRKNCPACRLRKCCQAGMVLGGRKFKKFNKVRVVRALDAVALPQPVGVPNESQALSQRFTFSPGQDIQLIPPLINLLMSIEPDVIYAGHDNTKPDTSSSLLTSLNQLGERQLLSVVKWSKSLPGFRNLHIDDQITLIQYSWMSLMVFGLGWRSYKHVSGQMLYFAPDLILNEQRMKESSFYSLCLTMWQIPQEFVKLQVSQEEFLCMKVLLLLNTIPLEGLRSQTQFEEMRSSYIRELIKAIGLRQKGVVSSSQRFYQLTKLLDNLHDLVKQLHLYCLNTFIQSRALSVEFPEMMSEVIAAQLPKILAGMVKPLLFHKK
How it was run: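 PR-UAS-bla HEK 293T cells (beta-lactamase reporter under UAS) in 2% charcoal-stripped FBS, dosed with 23 nL compound after 6 hr, incubated 16hr at 37C. LiveBLAzer B/G FRET substrate added, fluorescence read after 2 hours.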

[6] = target: Progesterone receptor (Homo sapiens) (UniProt P06401); assay: qHTS assay to identify small molecule antagonists of the progesterone receptor (PR) signaling pathway (AID 1346795; active = well fitted inhibition curve with a large enough effect in the signal ratio in the repeat runs, not every such curve was filed as active; the % refers to the signal ratio)
How it was run: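 PR-UAS-bla HEK293T cells with beta-lactamase reporter under UAS control, in 2% charcoal-stripped FBS, treated with compounds plus 1 nM promegestone (R5020, final) for 16 hr at 37C. Read-out: FRET beta-lactamase substrate fluorescence after 2 hr at room temperature.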

[7] = qHTS assay to identify small molecule antagonists of the progesterone receptor (PR) signaling pathway - cell viability counter screen (AID 1346798; active = well fitted curve in the direction sought with a large enough effect in the repeat runs; an effect the other way counts as inactive or inconclusive; also: series mostly up to about 92 µM; nearly all actives have a fitted effect of over 50% in size)
How it was run: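 PR-UAS-bla HEK293T cells, 3,000/well in 2% charcoal-stripped FBS medium, dosed with compounds plus R5020 agonist and incubated 16 h at 37C. Viability then measured in the same wells by CellTiter-Glo luminescence after 30 min at RT.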

[8] = qHTS assay to identify small molecule agonists of the progesterone receptor (PR) signaling pathway - cell viability counter screen (AID 1346799); also: nearly all actives have a fitted effect of over 45% in size
How it was run: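 Counter screen in the PR-UAS-bla HEK293T wells (2% charcoal-stripped FBS, 16 h compound exposure at 37 C) after the bla read. CellTiter-Glo added, 30 min at room temperature, luminescence read as cell viability.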

[9] = qHTS assay to identify small molecule antagonists of the TGF-beta/Smad signaling pathway - cell viability counter screen (AID 1346824; active = well fitted curve in the direction sought with a large enough effect in the repeat runs; an effect the other way counts as inactive or inconclusive; also: nearly all actives have a fitted effect of over 50% in size)
How it was run: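 SBE-bla HEK 293T cells were plated overnight at 37 C, then given compounds in DMSO plus TGF-beta1 (added as 0.25 ng/mL solution) for 5 hr. After the bla read, CellTiter-Glo was added to the same wells and luminescence read after 30 min at room temperature.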

[10] = qHTS assay to identify small molecule agonists of the estrogen receptor alpha (ER-alpha) signaling pathway in the presence of an antagonist - cell viability counter screen (AID 1259386; active = well fitted curve in the direction sought with a large enough effect in the repeat runs; an effect the other way counts as inactive or inconclusive;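 also: series mostly up to about 92 µM; cells exposed to compounds for 22 h at 37 °C before the viability read; nearly all actives have a fitted effect of over 30% in size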)
How it was run: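 ICI-182,780 at 10.0nM final accompanies the compound titration (15 concentrations, 22hr, 37C) on VM7Luc4E2 cells. The CellTiter-Fluor fluorescence readout runs in the same wells as the luciferase assay.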

Measured: Potency

C[C@H](CCC(=O)O)[C@H]1CC[C@H]2[C@@H]3[C@H](O)C[C@@H]4C[C@H](O)CC[C@]4(C)[C@H]3C[C@H](O)[C@]12C
not listed: [10]
inactive: all other assays above

CCOC(=O)CC#N
not listed: [8]
inactive: all other assays above

CN=C(NC#N)NCCSCc1csc(N=C(N)N)n1
not listed: [6] | [7] | [8]
inactive: all other assays above

C[N+](C)(C)CC(O)CCl (stereo not given)
not listed: [8]
inactive: all other assays above

CC(=O)N1CCN(c2ccc(O)cc2)CC1
not listed: [4]
inactive: all other assays above

CCCCCCCCOC(C)=O
not listed: [8]
inactive: all other assays above

OC[C@@H](O)[C@H](O)[C@@H](O)[C@@H](O)CO
not listed: [6] | [8]
inactive: all other assays above
